Hsp70 act – Hsp70 transcriptional activators, primary screen, cell-based, HeLa, Hsp70 promoter luciferase, luminescence, 10 µM. HeLa Hsp70 promoter luciferase reporter; scaled: vehicle 0, proteasome-inhibitor control 100%. AID 1203, 2008. activation, % at 10 µM. hit rate 0.04% among 200,000;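 active = activation above the mean across all tested compounds plus 3 SD, cutoff set per campaign, cut at about 5.5% in these data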
HIF activator – HIF pathway transcriptional activators, primary screen, cell-based, U2OS HRE-luciferase, luminescence. U2OS HRE-luciferase reporter; normalized: DMSO 0%, desferrioxamine 100%. activation, % at 7.5 µM (by protocol). hit rate 0.32% among 300,000. AID 1910, 2009;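 active = mean activation of at least 10% of the iron chelator positive control signal, with at least half of replicates also reaching 10%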
FXN GAA850 act – FXN promoter activators, primary screen, cell-based, luciferase luminescence, HEK293 lucGAA850; HEK293 lucGAA850 FXN promoter luciferase reporter, 24 h; percent of 10 µM SAHA response; activation, % at 6 µM; hit rate 0.56% among 360,000; AID 540364, 2011;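 active = activation above the average of all compounds screened plus 3 SD, cutoff fixed separately per campaign, cut at about 7.5% in these data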
SMARCA2 act – SMARCA2 (BRM) function activators, primary screen, cell-based, luminescence, high throughput; hit rate 1% among 370,000; AID 652017, 2013; activation, % at 9.1 µM; MG213 cells, MMTV-luciferase reporter, dexamethasone, overnight; in the data active = activation above about 7.8%
GalR3 antag – GalR3 antagonists in HEK293 cells, primary screen, cell-based, fluorescence readout | HEK293 GalR3-CNG cAMP membrane potential fluorescence; galR3 body fused to GalR1 C-terminus | inhibition, % at 3 µM | hit rate 0.44% among 360,000 | AID 651719, 2012;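 active = inhibition above the screen-wide average plus 3 SD, cut at about 13% in these data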;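 also: forskolin and galanin both at EC90 stimulate the cells; cAMP rise reported by CNG channel membrane potential dye signal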
Target sequence (O60755 1-299 limits assumed): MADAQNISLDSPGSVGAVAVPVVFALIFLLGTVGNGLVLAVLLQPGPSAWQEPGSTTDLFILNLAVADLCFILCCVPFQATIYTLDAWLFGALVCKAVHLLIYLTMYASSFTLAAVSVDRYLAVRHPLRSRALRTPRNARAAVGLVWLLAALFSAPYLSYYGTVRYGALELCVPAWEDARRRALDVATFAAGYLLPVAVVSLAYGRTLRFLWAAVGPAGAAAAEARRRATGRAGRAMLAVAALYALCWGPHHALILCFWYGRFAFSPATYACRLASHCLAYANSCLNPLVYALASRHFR
GalR3 conf – GalR3 antagonist hit confirmation, cell-based, fluorescence, triplicate; hit rate 59% among 1,600; HEK293 GalR3 CNG cAMP biosensor, membrane potential fluorescence; galR3 fused to GalR1 carboxy tail; challenged with forskolin and galanin at EC90; shares compounds with GalR3 antag; inhibition, % at 3 µM;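 active = inhibition above the primary screen's cutoff, the mean inhibition of all screened compounds plus 3 SD, cut at about 13% in these data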
CNG parental – nonspecific cAMP agonists in parental HEK-CNG cells, counter-screen for GalR3 antagonist project, cell-based, fluorescence, high throughput. AID 652268, 2013. hit rate 10% among 1,600. activation, % at 3 µM. shares compounds with GalR3 antag. HEK293-CNG parental cells, cAMP membrane potential fluorescence; normalised: DMSO wells 0%, forskolin wells 100%; in the data active = activation above about 1.3%
Large screens that a line does not name were inactive (follow-up assays come after a bar, where shown). The list is not random: actives were taken first. Their share in the collection is about 2.2%.

Cc1cc(NC(=O)/C=C/c2ccccc2)c(C(C)C)cc1O	GalR3 antag 19 | GalR3 conf 23 | CNG parental inactive
Clc1ccccc1Cn1ccc2ccc(-c3ccc4ccn(Cc5ccccc5Cl)c4c3)cc21	none (no result: Hsp70 act, HIF activator, FXN GAA850 act, GalR3 antag)
COC(=O)N/N=C/c1cc(Br)ccc1O	none
CN(C)S(=O)(=O)c1cccc(C(=O)Nc2ccccc2[N+](=O)[O-])c1	GalR3 antag 15 | GalR3 conf inactive | CNG parental inactive
COc1ccc(C(C(=O)N(C)C2CCCC2)N(Cc2ccc(F)cc2)C(=O)c2csc(N3CCOCC3)n2)cc1OC (stereo not given)	none (no result: Hsp70 act, HIF activator, FXN GAA850 act, GalR3 antag)
Cc1cc(NC(=O)CSc2nnc(-c3ccco3)o2)no1	none (no result: GalR3 antag) | GalR3 conf inactive | CNG parental inactive
CN(CCOC(=O)c1cccs1)C1CN(Cc2cn(Cc3ccccc3Cl)nn2)S(=O)(=O)C1 (stereo not given)	none (no result: Hsp70 act, HIF activator, FXN GAA850 act, GalR3 antag)
CC(C)CN1C(=O)[C@@]2(CC(=O)N(C)C2c2ccccc2)c2cc(-n3cc(C(C)(C)O)nn3)ccc21 (stereo not given in full)	none (no result: Hsp70 act, HIF activator, FXN GAA850 act, GalR3 antag)
O=C(Nc1ccc(OCc2ccccc2)cc1)Nc1ccccc1C(=O)NCCCN1CCOCC1	GalR3 antag 17 (no result: Hsp70 act) | GalR3 conf inactive | CNG parental inactive
Cc1ccc(CNC(=O)c2ccc(CNc3c(N4CCCC4)c(=O)c3=O)cc2)cc1	GalR3 antag 13 | GalR3 conf inactive | CNG parental inactive
C=CCOC(=O)N[C@@H](c1cccc(OC)c1)[C@@H](C)/C=C/CC(=O)O	none (no result: Hsp70 act, HIF activator, FXN GAA850 act, GalR3 antag)
CCCCN(C)C(=O)c1cc2cc([N+](=O)[O-])cc(OC)c2oc1=O	GalR3 antag 22 | GalR3 conf inactive | CNG parental inactive
O=C1[C@H](c2ccccc2)[C@@H](c2ccncc2)N1c1ccncc1	none (no result: Hsp70 act, HIF activator, FXN GAA850 act)
O=C(OCCN1C(=O)c2cccc3c(N4CCOCC4)ccc(c23)C1=O)c1ccccc1Cl	GalR3 antag 15 | GalR3 conf 74 | CNG parental 2.9
O=C([C@@H]1C[C@H]1c1ccccc1)N1CC[C@H]2[C@H](CCCN2Cc2cc(F)cc(F)c2)C1	none (no result: Hsp70 act, HIF activator, FXN GAA850 act, GalR3 antag)
C[C@@H]1CC=C[C@H]2[C@H]1C(=O)N(Cc1ccccc1)[C@H]2c1ccc2ccccc2c1	none (no result: Hsp70 act, GalR3 antag) | GalR3 conf inactive | CNG parental inactive
O=c1oc2ccccc2cc1-c1nc(-c2cccs2)cs1	none
COc1cccc(/C=C/C(=O)OCC(=O)Nc2nnc(-c3ccccc3)o2)c1OC	GalR3 antag 13 (no result: Hsp70 act, HIF activator) | GalR3 conf inactive | CNG parental inactive
CCOC(=O)NN=C1c2ccccc2-c2ccccc21	none (no result: Hsp70 act)
COC(=O)[C@]12C[C@H](CC(=O)NCc3cccs3)C(=O)N(Cc3ccco3)C1=C[C@H](COCc1ccccc1)O[C@@H]2C	none (no result: Hsp70 act, HIF activator, FXN GAA850 act, GalR3 antag)
O=C(Nc1ccc(F)cc1)OC1CC2CC1[C@H]1CCCCN1[C@H]2Cc1ccccc1 (stereo not given in full)	none (no result: Hsp70 act, HIF activator, FXN GAA850 act, GalR3 antag)
CCOc1cc(S(=O)(=O)NCc2ccncc2)ccc1Cl	GalR3 antag 102 | GalR3 conf 126 | CNG parental inactive
COc1ccc(OC)c(S(=O)(=O)Nc2cccc3ccccc23)c1	none (no result: Hsp70 act)
COc1ccccc1NC(=O)CC1C(=O)Nc2ccccc2N1C(=O)c1ccccc1 (stereo not given)	none
CCCc1cc(-c2[nH]ncc2-c2ccc(C(=O)OCC)o2)c(O)cc1O	GalR3 antag 31 | GalR3 conf 17 | CNG parental inactive
CC(C)c1ccc(NC2CCCN(C(=O)c3n[nH]c4c3CCC4)C2)cc1 (stereo not given)	GalR3 antag 31 (no result: Hsp70 act) | GalR3 conf 36 | CNG parental inactive
O=C(O)c1ccc(NC(=S)NC(=O)c2ccc(-c3ccc(Br)cc3)o2)cc1	GalR3 antag 13 (no result: Hsp70 act) | GalR3 conf inactive | CNG parental 1.7

Screening results deposited in PubChem BioAssay by several laboratories.
